Source: PubChem BioAssay (The Scripps Research Institute Molecular Screening Center)
LYPLA1 inh – LYPLA1 inhibitors, primary screen, counter-screen for PME1 inhibitor project, biochemical, fluorescence polarization, FP-Rh probe ABPP | Acyl-protein thioesterase 1 (Homo sapiens), O75608 | recombinant LYPLA1 | inhibition, % at 5.9 µM | 320,000 compounds, 0.16% hits | AID 2174, 2009;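 active means inhibition above the mean of all tested compounds plus 3 SD, set per campaign, cut at about 14% in these data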;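 further: inhibitors block serine hydrolase probe labeling of LYPLA1 so polarization falls; 0% = enzyme with DMSO and 100% = wells lacking LYPLA1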
Target sequence (O75608 whole entry, looked up): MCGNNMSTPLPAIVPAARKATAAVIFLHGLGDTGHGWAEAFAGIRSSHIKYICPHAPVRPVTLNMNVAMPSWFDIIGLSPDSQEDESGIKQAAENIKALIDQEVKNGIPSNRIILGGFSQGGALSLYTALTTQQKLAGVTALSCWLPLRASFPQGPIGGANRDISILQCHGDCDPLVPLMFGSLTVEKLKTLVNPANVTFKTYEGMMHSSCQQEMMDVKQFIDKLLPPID
PAFAH1B2 inh – PAFAH1B2 enzyme inhibitors, primary screen, biochemical, fluorescence polarization, human | AID 492953, 2010 | recombinant PAFAH1B2, FP-rhodamine activity probe | inhibition, % at 3.39 µM | 340,000 compounds, 1.2% hits;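 active means inhibition above the mean of all tested compounds plus 3 SD, cut at about 24% in these data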;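 further: 0% = enzyme with DMSO and 100% = wells lacking PAFAH1B2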
Target sequence (P68402 whole entry, looked up): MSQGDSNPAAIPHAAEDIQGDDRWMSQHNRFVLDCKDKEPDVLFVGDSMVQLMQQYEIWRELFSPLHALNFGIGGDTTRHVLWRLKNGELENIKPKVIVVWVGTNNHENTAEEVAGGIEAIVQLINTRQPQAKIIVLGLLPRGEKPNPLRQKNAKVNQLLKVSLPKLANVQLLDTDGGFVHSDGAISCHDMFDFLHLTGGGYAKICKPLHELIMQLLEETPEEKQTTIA
LYPLA2 inh – LYPLA2 inhibitors, primary screen, counter-screen for PME1 inhibitor project, biochemical, fluorescence polarization, FP-Rh probe ABPP; 320,000 compounds, 0.38% hits; AID 2177, 2009; inhibition, % at 5.9 µM; recombinant LYPLA2; Acyl-protein thioesterase 2 (Homo sapiens), O95372;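 active means inhibition above the screen-wide mean plus 3 SD, limit set per campaign, cut at about 26% in these data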;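 further: 0% = LYPLA2 with DMSO and 100% = wells lacking LYPLA2 enzyme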
PAFAH1B3 inh – PAFAH1B3 enzyme inhibitors, primary screen, biochemical, fluorescence polarization, human; AID 492972, 2010; 340,000 compounds, 0.28% hits; Platelet-activating factor acetylhydrolase IB subunit alpha1 (Homo sapiens), Q15102; recombinant PAFAH1B3, FP-rhodamine probe; inhibition, % at 3.39 µM;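 active means inhibition above the screen-wide average of all tested compounds plus 3 SD, cut at about 25% in these data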;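 further: 0% = enzyme with DMSO only and 100% = wells lacking PAFAH1B3 protein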
PAFAH2 inh – PAFAH2 enzyme inhibitors, primary screen, biochemical, fluorescence polarization, human; Platelet-activating factor acetylhydrolase 2, cytoplasmic (Homo sapiens), Q99487; inhibition, % at 3.39 µM; AID 492956, 2010; 340,000 compounds, 0.99% hits; recombinant PAFAH2, FP-rhodamine activity probe;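 active means inhibition above the mean over all tested compounds plus 3 SD, cut at about 30% in these data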;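 further: inhibitors block probe labeling of enzyme so polarization drops; 0% = enzyme with DMSO and 100% = wells lacking PAFAH2 protein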
pPAFAH inh – pPAFAH enzyme inhibitors, primary screen, biochemical, fluorescence polarization, human; recombinant pPAFAH, FP-rhodamine probe fluorescence polarization; inhibition, % at 3.39 µM; 330,000 compounds, 1.5% hits; AID 463082, 2010;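 active means inhibition above the mean inhibition across the screen plus 3 SD, cut at about 25% in these data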;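 further: inhibitors block binding of the rhodamine activity-based probe so polarization drops; 0% = enzyme with DMSO and 100% = wells lacking pPAFAH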
LYPLA1 conf – LYPLA1 inhibitors, retest, confirmation, counter-screen for PME1 inhibitor project, biochemical, fluorescence polarization, FP-Rh probe ABPP. shares compounds with LYPLA1 inh. inhibition, % at 5.9 µM. recombinant LYPLA1. 480 compounds, 69% hits;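 active means mean inhibition across replicates above the hit cutoff set in the primary screen, cut at about 15% in these data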;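 further: loss of FP-Rh probe labeling of LYPLA1 seen as lower polarization; 0% = LYPLA1 with DMSO and 100% = wells lacking LYPLA1 enzyme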
Numbers without * were called inactive; . = not tested or not shown. Compounds with a hit are over-represented: about 2.9% of the library has one in this group of screens.

SMILES	LYPLA1 inh	PAFAH1B2 inh	LYPLA2 inh	PAFAH1B3 inh	PAFAH2 inh	pPAFAH inh	LYPLA1 conf
Cc1ccc(CNC(=O)C2CCN(S(=O)(=O)c3ccc4c(c3)CC(C)N4C(=O)C3CCC3)CC2)o1 (stereo unspecified)	16.3*	3.5	11.8	5.5	-3.2	0.9	19.0*
CCCCNCc1ccc(OCc2ccc(Cl)nc2)c(OC)c1	15.2*	10.1	9.7	-2.3	0.7	-2.6	2.6
O=C(CC12CC3CC(CC(C3)C1)C2)N1CCCC1	-2.5	10.0	2.0	-6.4	1.7	1.5	.
O=C1CCN(C(=O)/C=C/c2ccccc2)c2ccccc21	14.7*	6.3	13.1	11.4	5.5	6.1	23.1*
O=C1C(Cc2c[nH]c3ccccc23)NC(=S)N1Cc1ccccc1 (stereo unspecified)	37.6*	.	-7.3	.	.	6.9	1.2
COc1ccc(Cl)cc1NC(=O)CN1CCC(n2nnc3ccccc32)CC1	14.6*	0.7	-3.0	3.7	-5.5	25.3*	18.8*
Cc1nc2ccc(C(=O)Nc3cccc([N+](=O)[O-])c3)cc2s1	14.7*	3.1	-3.9	9.9	1.6	4.0	22.1*
COc1ccc(OC)c(NC(=O)C2CCC(CNc3c(N4CCC(C)CC4)c(=O)c3=O)CC2)c1 (stereo unspecified)	45.4*	-6.0	6.5	1.8	7.5	3.3	43.6*
COC(=O)c1ccc(C(=S)N2CCOCC2)cc1	0.6	2.3	3.1	9.7	4.6	-1.7	.
O=C(NCc1ccco1)C1(c2ccccc2)CCCC1	1.5	14.3	-0.9	12.3	4.8	6.0	.
COc1cc(/C=N/Nc2nc(C)cc(=O)[nH]2)ccc1O	-0.8	2.0	0.1	1.8	4.2	-3.0	.
Cc1ccc(OCC(=O)N2CCN(c3ccc([N+](=O)[O-])c(N4CCOCC4)c3)CC2)cc1	40.5*	-0.5	7.9	3.3	11.7	0.1	49.2*
COCCNC(=O)C(c1ccc(C)cc1)N(CCOC)C(=O)CCC(=O)Nc1nccs1 (stereo unspecified)	-4.5	0.6	-2.3	1.7	-4.9	-1.7	.
NC(=O)Cn1c(-c2nonc2N)nc2ccccc21	0.2	-10.7	0.6	6.0	5.0	3.3	.
CCC(C(=O)OCC(=O)Nc1c(C)nn(-c2ccccc2)c1C)c1ccccc1 (stereo unspecified)	-1.0	3.5	-4.7	-1.1	0.6	11.5	.
COc1ccc(/C=C/C(=O)OCC(=O)NCCNC(=O)COC(=O)/C=C/c2ccc(OC)cc2)cc1	-1.1	1.6	2.4	-6.4	0.4	-0.7	.
Cc1nc2ccc(NC(=O)CS(=O)(=O)c3ccc(F)cc3)cc2s1	0.9	0.6	-3.7	2.3	0.9	1.3	.
COc1ccccc1CNC(=O)CCNC(=O)Cn1ccc2ccccc2c1=O	-2.1	5.7	-1.7	-0.7	8.6	-0.7	.
C=CCn1c(O)c(N=Nc2ccccc2)c2ccccc21	1.1	3.0	7.9	8.2	-2.6	1.5	.
CNCc1ccccc1Sc1cccc(O)c1	2.6	3.7	7.3	-1.8	-1.7	4.8	.
O=C(CCNC(=O)c1ccc(Cl)cc1)Nc1ccc(S(=O)(=O)N2CCOCC2)cc1	0.1	3.4	0.8	-4.1	3.8	-1.8	.
COc1ccc(N2CC(C)(C)C2=O)cc1	0.8	1.0	-8.9	2.9	5.2	-6.9	.
COc1ccc(/C=C2\SC(=S)N(NS(=O)(=O)c3ccc(C)cc3)C2=O)c(OC)c1	-0.6	8.4	1.2	18.4	9.4	18.8	.
Cc1ccc2nc(-c3sc4nc(C)cc(C)c4c3N)[nH]c2c1	14.9*	6.9	9.2	3.9	1.2	12.1	1.6
COCCn1c(C)c(C)c(S(=O)(=O)c2ccccc2)c1N	16.2*	41.5*	16.9	41.4*	59.2*	12.8	12.7
